Shown are actives, neighbours in structure and some others; about 11% of the full set was active somewhere.
G9a block = G9a (human) methyltransferase inhibition. Q96KQ7. G9a H3K9 monomethylation, AlphaScreen, 2 h. Potency, µM (top dose mostly 102 µM), usual class: inhibitors. 8.8% of 350,000 active; note: nearly all actives have a fitted effect of over 75% in size
Target sequence (Q96KQ7 913-1193 limits assumed): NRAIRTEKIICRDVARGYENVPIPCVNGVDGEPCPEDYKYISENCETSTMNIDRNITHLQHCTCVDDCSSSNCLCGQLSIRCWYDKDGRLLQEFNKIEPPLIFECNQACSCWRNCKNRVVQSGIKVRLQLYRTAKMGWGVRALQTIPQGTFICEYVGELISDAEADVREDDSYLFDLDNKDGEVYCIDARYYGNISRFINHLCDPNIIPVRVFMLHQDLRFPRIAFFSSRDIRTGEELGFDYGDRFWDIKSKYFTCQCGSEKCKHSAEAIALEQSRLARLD
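Using a bead-based AlphaScreen, monomethylated H3K9 product from 2 h room-temperature reactions (G9a 20 nM, peptide 500 nM, SAM 20 uM) was detected with 0.5 ug/mL rabbit anti-H3K9me1 antibody.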
Tau fluor cs = counter-screen for tau fibril formation inhibitors. 0.93% of 280,000 active. AID 1463. tau K18 P301L Alexa594 fluorescence, heparin fibrillization. Potency, µM (top dose mostly 57.7 µM); note: nearly all actives have a fitted effect of over 55% in size
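Human K18 P301L tau (15 uM unlabeled plus 0.24 uM Alexa 594-labeled, final) in 100 mM sodium acetate pH 7 was mixed with compound and 20 uM heparin and incubated 6 hr at 37 C.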
Tau FP inhib = tau fibrillization inhibition (FP); Potency, µM (titrated, usually from 57.7 µM), hits mostly inhibitors; 0.39% of 280,000 active; AID 1468; K18 P301L tau heparin fibrillization, Alexa594 FP, 6 h; P10636; note: nearly all actives have a fitted effect of over 55% in size
Target sequence (P10636 561-689 P618L limits assumed): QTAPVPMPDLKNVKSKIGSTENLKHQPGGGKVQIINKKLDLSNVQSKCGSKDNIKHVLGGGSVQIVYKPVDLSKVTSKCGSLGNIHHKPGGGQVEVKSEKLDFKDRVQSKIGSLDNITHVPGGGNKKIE
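FP of Alexa 594-tau after heparin (20 uM) induction. Substrate: human K18 P301L, 15 uM unlabeled, 0.24 uM labeled. Buffer 100 mM sodium acetate pH 7. 6 hr, 37 C.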
Tau fibril ThT = blocks human tau fibril formation measured by thioflavin T | P10636 | recombinant tau K18 P301L (four-repeat tau fragment), heparin-induced fibrillization, ThT fluorescence | Potency, µM (series often up to 57.4 µM), usual class: inhibitors | 2.1% of 270,000 active | AID 1460; note: nearly all actives have a fitted effect of over 55% in size
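Aggregation was driven by heparin (20 uM final) acting on recombinant tau […] bearing P301L in 100 mM sodium acetate pH 7; fibrils were detected with Thioflavin T.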
Sfp PPTase inh = Sfp phosphopantetheinyl transferase inhibition. Q9F4F7. Biochemical Sfp PPTase activity, qHTS. Potency, µM, most hits filed as inhibitors. 3.5% of 310,000 active;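 note: the enzyme is Sfp with the accession as filed and its product quenches rhodamine fluorescence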
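Fluorescence-quenching assay: 15 nM Sfp-PPTase preincubated 15 min at room temperature with compound, then 5 uM rhodamine-CoA and 12.5 uM BHQ-2-labelled YbbR peptide added. Fluorescence (ex 525/em 598 nm) read at start and after 30 min; difference gives rate.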
Coupling enz = counter-screen for Giardia aldolase inhibitors: coupling enzyme system; coupling enzyme system counterscreen, AmpLite Red fluorescence; activity change, negative = inhibition, % at 58.2 µM, hits read low; 0.67% of 290,000 active; AID 2472; in the data active = activity change below about -30%
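First, compound is pin-transferred into glyceraldehyde-3-phosphate coupling-enzyme reagent at 57.5 uM final and held 10 min at RT. Next, substrate, coupling system and AmpLite Red are added. After 20 min RT, fluorescence (525/598 nm) is read.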
Hits are given with their value; - = inactive; ? = inconclusive; . = no result shown; ! = a repeat was not active; [ ] = remark or other dose. Unless noted, calls come from the whole dose curve; as a rule, active = well fitted curve in the direction sought with a large enough effect; inconclusive = small, poorly fitted or top-dose-only effect, or another doubt; inactive = no such curve, though single readings can be large; an effect the other way counts as inactive or inconclusive.

SMILES	G9a block	Tau fluor cs	Tau FP inhib	Tau fibril ThT	Sfp PPTase inh	Coupling enz
COC(=O)c1ccc(NS(=O)(=O)NC(=O)c2cn(C)c3ccccc23)cc1	79µM	.	.	.	-	-
Nc1nccc(-c2c(-c3ccc(F)cc3)ncn2C2CCNCC2)n1	.	.	.	.	-	-
COC1C(O)C(C)O[C@@H](OC2CC[C@@]3(C)C4CC[C@]5(C)C(C6=CC(=O)OC6)CC[C@@]5(O)C4CC[C@@H]3C2)C1O (some centres not stated)	.	-	-	-	-	-
CC1(C)C(C(=O)NCc2ccco2)C1(C)C	-	-	-	-	-	-
O=C1NC(=O)N(Cc2ccccc2)C(=O)/C1=C\N1CCCc2ccccc21	?	-	-	-	?	-
CCOc1ccc(C(=O)Nc2cc(NC(=O)c3ccco3)ccc2OC)cc1Br	-	-	-	?	.	.
N#C/C(=C(/O)c1ccc(S(=O)(=O)N(CCCl)CCCl)cc1)c1nc2ccccc2[nH]1	-[12.7 µM]	-	-	-	-	-
C=C1[C@@H]2C[C@]3(C(CC2=O)[C@]24C5C[C@H]3[C@H]2N(CC)C[C@]5(C)CC[C@@H]4O)[C@@H]1O (some centres not stated)	.	.	.	.	-	-
CCN(CC)C(=O)c1ccc(NC(=O)c2cc(S(=O)(=O)N3CCCCCC3)ccc2OC)cc1	-	.	.	.	.	.
CCC(C)n1c(O)c(/C=N/Nc2ccccc2)c(=O)[nH]c1=S (configuration not stated)	1.12µM	?	-	17.8µM	44.7µM	-
CCC(C)C(=O)OC1C2CC3=C4CC(=O)OC(c5ccoc5)[C@]4(C)CCC3[C@@](C)(C2=O)C(CC(=O)OC)C1(C)C (some centres not stated)	-[2.33 µM]	-	?	?	-	-
Oc1cc[c]([Hg][Cl])cc1	?	.	.	.	0.0562µM	.
NS(=O)(=O)c1ccc(-c2ccc(C=C3C(=O)NC(=O)NC3=O)o2)cc1	10µM	.	.	.	14.1µM	-
CC(C)COC(=O)OCN1C(=O)CN(CCN2CC(=O)N(COC(=O)OCC(C)C)C(=O)C2)CC1=O	12.6µM!	-	-	-	-	.
COc1ccccc1CN1CCN(C(=O)COc2ccc3ccccc3c2)CC1	8.9µM	.	.	.	?	-
CC(C)c1ccc(-n2c(O)c(/C=N/NC(=O)c3ccncc3)c(=O)[nH]c2=O)cc1	17.8µM	-	-	?	-	-
C[C@@H](COc1ccccc1)N(CCCl)Cc1ccccc1	-[21.5 µM]	.	.	.	-	-
CCc1c(C)nc(N)nc1N1N=C1SCC(N)=O	-	-	-	-	-	-
C=CCn1c(C)c(C=C2C(=O)NC(=O)NC2=O)c2ccccc21	50µM	.	.	.	-	-
O=C(O)CCCC[C@H]1SC[C@H]2NC(=O)N[C@@H]21	0.4µM	.	.	.	-	-
CCCCN1C(=O)/C(=C\c2ccco2)C(=O)N(CCc2ccccc2)C1=O	31.6µM	-	-	?	?	-
CN(C)c1ccc(CNC(=O)Cn2c(=O)oc3cc(S(=O)(=O)N4CCCCCC4)ccc32)cc1	11µM	?	-	-	.	.
Ic1ccccc1CN[C@@H]1C2CCN(CC2)[C@@H]1C(c1ccccc1)c1ccccc1	1.6µM	.	.	.	.	.
CCN(CC)C(=O)N[C@H]1C=C2c3cccc4[nH]cc(c34)C[C@@H]2N(C)C1	?	.	.	.	-	-
c1ccc(N2CC3(CCNCC3)C2)nc1	-[12.7 µM]	.	.	.	-	-
SMILES	G9a block	Tau fluor cs	Tau FP inhib	Tau fibril ThT	Sfp PPTase inh	Coupling enz
Clc1ccccc1-c1cncnc1NCCc1cnc[nH]1	-[0.501 µM]	.	.	.	-	-
Cn1c(=O)c2c(nc(N/N=C/c3c(O)n(-c4ccccc4)c(=S)[nH]c3=O)n2C)n(C)c1=O	-	-	-	?	79µM	-
Cc1cc(C)cc(NC(=O)Cn2cc(C(=O)c3cccs3)c3ccccc32)c1	-	?	?	-	.	.
Cc1ccccc1-n1c(O)c(/C=C/C=Nc2ccccc2)c(=O)[nH]c1=O	-	-	-	?	-	-
O=[N+]([O-])c1ccc(CNCCc2ccccc2)cc1	7.9µM	.	.	.	-	-
COC(=O)C12CC3=C[C@H](CC3=O)Cc3ccccc3[C@@H]1CNC2=O (some centres not stated)	.	-	-	-	-	-
CN(Cc1ccccc1)Cc1ccccc1OC(=O)N(C)C	45µM	-	-	-	-	-
CCOC(=O)c1ccc(NC(=O)C2C3C=CC(O3)C2C(=O)O)cc1 (configuration not stated)	35.5µM	-	-	-	-	-
NS(=O)(=O)c1ccc(-c2ccc(C=C3C(=O)NC(=S)NC3=O)o2)cc1	2.51µM	.	.	.	12.6µM	-
O=c1c2ccccc2nc(/C=C/c2ccc([N+](=O)[O-])o2)n1-c1ccc(O)cc1	50µM	-	-	-	-	-
COc1ccc(NC(=O)c2cn(CCC#N)nc2-c2ccccc2)cc1	-[0.501 µM]	.	.	.	-	-
CCn1c(N)c(C(=O)NC)sc1=S	?	-	?	?	2.24µM	-
C/C1=C/C(=O)O[C@@H]2C[C@@H](CC[C@H](C)/C=C\CC1)O[C@@](O)(C1CSC(=O)N1)C2 (some centres not stated)	.	.	.	.	-	-
O=C1C2CCN(CC2)[C@@H]1Cc1ccc2ccccc2c1O	?	-	-	-	?	-43
Cc1ccc(N=Nc2cc(C)ccc2N)cc1	.	17.8µM[quencher]	-	11.2µM	-	-
CC1=NN(c2ccccc2)C(=O)C1/C=C1/C(=O)NC(=O)N(c2cc(C)cc(C)c2)C1=O (configuration not stated)	?	-	-	11.2µM	-	-
CCN1C[C@]2(C)CC[C@H](O)[C@@]34C5C[C@@H]6[C@@H](OC)C[C@@](O)(C5[C@H]6O)[C@@H](CC23)[C@@H]14 (some centres not stated)	.	-	-	-	-	-
CCN(CC)S(=O)(=O)c1cccc(N=Nc2c(O)n(CC)c(=S)n(CC)c2=O)c1	?	?	-	15.8µM	-	-
O=c1c2ccccc2nc(/C=C/c2cccnc2)n1Cc1ccccc1	.	-	-	?	32µM	-
CN1C(=O)[C@]23CC4=CC=C[C@H](O)[C@H]4N2C(=O)[C@@]1(CO)SS3	.	.	.	.	2.51µM	-

High-throughput results as filed in PubChem BioAssay.
